Common to all, as to parameters: scale not given: direction of the effect not stated beside the values
For experiment [1], the target named is Protein translocase subunit SecA (Escherichia coli (strain K12)) (UniProt P10408). Kind of experiment: Assay to Identify E. coli SecA ATPase Inhibitors. Format: functional. The note with it: 30 µM.
The target of experiment [2] is T1, Ubiquitin-activating enzyme e1, putative (Leishmania donovani (strain BPK282A1)) (UniProt E9BSI1).
T1 sequence (whole entry): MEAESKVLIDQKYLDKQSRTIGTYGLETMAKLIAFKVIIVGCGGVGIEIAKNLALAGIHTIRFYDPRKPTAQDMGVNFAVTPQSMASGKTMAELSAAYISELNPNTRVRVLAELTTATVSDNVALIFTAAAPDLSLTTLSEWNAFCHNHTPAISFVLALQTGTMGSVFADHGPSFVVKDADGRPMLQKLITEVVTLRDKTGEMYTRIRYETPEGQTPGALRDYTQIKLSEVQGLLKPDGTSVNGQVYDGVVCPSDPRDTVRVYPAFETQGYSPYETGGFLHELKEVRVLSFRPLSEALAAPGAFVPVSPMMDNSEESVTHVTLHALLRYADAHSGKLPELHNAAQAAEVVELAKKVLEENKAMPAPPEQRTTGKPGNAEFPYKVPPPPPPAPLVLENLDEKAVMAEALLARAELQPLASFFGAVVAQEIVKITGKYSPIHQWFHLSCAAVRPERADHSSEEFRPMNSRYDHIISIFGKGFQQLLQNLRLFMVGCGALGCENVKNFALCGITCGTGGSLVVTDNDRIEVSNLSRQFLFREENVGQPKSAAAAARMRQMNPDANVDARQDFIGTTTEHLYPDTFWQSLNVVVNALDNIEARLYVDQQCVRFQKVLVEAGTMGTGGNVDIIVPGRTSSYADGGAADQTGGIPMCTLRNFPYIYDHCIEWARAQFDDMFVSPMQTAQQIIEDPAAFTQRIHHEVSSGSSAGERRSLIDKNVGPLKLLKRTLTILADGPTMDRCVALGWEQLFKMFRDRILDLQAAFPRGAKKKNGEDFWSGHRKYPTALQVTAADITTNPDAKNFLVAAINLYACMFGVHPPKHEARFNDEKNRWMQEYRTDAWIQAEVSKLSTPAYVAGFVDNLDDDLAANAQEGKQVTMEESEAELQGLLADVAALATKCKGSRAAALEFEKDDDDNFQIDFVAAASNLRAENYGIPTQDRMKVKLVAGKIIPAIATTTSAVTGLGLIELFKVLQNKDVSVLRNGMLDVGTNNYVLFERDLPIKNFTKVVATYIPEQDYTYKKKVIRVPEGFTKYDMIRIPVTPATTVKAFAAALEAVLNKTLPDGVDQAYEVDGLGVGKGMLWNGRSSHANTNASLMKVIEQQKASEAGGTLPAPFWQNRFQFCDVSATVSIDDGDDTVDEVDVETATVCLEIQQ
Kind of experiment: Leishmania donovani Ubiquitin Activating Enzyme (LdE1). Format: functional. The note with it: 30 µM.

The target in experiment [3] is AMP-activated protein kinase, AMPK (Homo sapiens) (UniProt P54646+O43741+P54619+Q9UGJ0+Q9Y478+Q13131+Q9UGI9). Kind of experiment: AMP-dependent Kinase enzyme assay. An in vitro enzyme assay that detects ADP turnover that is directly proportional to AMPK activity. This uses naive AMPK that is activated during the assay with MK-8722. Format: functional. The note with it: 30 µM.

Experiment [4] has as its target Sialic acid-binding Ig-like lectin 9 (Homo sapiens) (UniProt Q9Y336). Kind of experiment: Hs-Siglec9 ALPHAscreen SOP 20170721. The note with it: 10 µM.
Experiment [5] has as its system Trypanosoma cruzi. Description: Trypanosoma cruzi phosphomannomutase and mannose-1-phosphate guanylyltransferase assay. Format: functional. The note with it: 10 µM.
Experiment [6] addresses T2, Arginase-2, mitochondrial (Homo sapiens) (UniProt P78540).
T2 sequence (whole entry): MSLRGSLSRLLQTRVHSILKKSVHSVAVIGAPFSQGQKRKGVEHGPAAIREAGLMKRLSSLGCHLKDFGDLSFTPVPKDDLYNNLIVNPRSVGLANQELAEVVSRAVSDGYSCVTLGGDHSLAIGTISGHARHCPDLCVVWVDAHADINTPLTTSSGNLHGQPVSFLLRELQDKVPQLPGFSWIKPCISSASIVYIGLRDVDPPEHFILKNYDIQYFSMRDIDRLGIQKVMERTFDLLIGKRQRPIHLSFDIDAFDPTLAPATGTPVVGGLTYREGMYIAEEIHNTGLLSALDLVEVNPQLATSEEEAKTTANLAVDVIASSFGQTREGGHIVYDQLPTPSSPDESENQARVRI
Description: in vitro enzyme assay to detect the production of urea directly proportional to the activity of Arginase II. Note: in the data most compounds retested in dose-response had high values. Format: functional. The settings on record: 33.3 µM.

In experiment [7] the target is T3, Proteasome subunit beta (Trypanosoma cruzi) (UniProt O96673).
T3 sequence (whole entry): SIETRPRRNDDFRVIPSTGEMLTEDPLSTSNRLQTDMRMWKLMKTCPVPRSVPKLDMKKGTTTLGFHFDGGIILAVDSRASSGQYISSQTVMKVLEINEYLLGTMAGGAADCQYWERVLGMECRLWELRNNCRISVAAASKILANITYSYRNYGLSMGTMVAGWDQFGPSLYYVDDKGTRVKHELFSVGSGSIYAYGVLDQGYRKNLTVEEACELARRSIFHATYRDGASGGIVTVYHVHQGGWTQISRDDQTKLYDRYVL
Kind of experiment: Trypanosoma cruzi proteasome chymotrypsin-like activity (TcProtChymo) assay. Note: in the data most compounds retested in dose-response had high values. Format: functional. The settings on record: 9.37 µM.

The species entered for experiment [8] is Homo sapiens. Description: To identify inhibition of the IFN signalling (Jak-Stat) pathway via expression of an eGFP reporter gene under the control of an IFN-stimulated response element (ISRE) containing MxA promoter. Format: functional. The settings on record: 30 µM. A general note: Reporter assays use an easily measured gene product as a stand-in for the process of interest.

The target of experiment [9] is T4, Tyrosyl-tRNA synthetase, putative (Trypanosoma cruzi (strain CL Brener)) (UniProt Q4DSP6).
T4 sequence (whole entry): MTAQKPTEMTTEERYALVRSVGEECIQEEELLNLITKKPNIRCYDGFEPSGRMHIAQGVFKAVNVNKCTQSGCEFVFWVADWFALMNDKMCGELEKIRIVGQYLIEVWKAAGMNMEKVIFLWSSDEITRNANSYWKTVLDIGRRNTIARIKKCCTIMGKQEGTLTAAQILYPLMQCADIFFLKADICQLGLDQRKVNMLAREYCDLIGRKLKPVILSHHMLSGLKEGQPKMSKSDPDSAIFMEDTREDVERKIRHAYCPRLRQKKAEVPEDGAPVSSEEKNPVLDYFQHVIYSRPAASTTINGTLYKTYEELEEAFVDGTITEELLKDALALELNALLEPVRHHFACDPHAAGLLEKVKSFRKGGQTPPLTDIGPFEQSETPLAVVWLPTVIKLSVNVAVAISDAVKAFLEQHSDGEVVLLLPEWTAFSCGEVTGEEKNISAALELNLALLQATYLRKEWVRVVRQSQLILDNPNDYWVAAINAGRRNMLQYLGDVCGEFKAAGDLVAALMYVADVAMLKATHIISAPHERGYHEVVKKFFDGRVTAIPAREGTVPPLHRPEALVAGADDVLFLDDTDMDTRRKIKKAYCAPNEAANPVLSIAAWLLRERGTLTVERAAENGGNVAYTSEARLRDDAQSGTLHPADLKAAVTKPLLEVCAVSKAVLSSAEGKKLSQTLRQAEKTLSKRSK
Description: Trypanosoma cruzi tyrosyl tRNA synthetase (TcYRS) _High Tyrosine SOP. Note: in the data most compounds retested in dose-response had high values. Format: functional. The settings on record: 30 µM.

Experiment [10] concerns the target T4, Tyrosyl-tRNA synthetase, putative (Trypanosoma cruzi (strain CL Brener)). Description: Trypanosoma cruzi tyrosyl tRNA synthetase (TcYRS) SOP. Format: functional. The note with it: 30 µM.
Experiment [11] deals with Chromo domain-containing protein 1 (Saccharomyces cerevisiae (strain ATCC 204508 / S288c) (Baker's yeast)) (UniProt P32657). Description: ScCHD-1 Enzyme Inhibition Assay. Note: in the data most compounds retested in dose-response had high values. Format: functional. The note with it: 30 µM.

For some assays here: Measured potencies and affinities stand elsewhere.

Sequence of Sialic acid-binding Ig-like lectin 9 (Homo sapiens) (Q9Y336 whole entry): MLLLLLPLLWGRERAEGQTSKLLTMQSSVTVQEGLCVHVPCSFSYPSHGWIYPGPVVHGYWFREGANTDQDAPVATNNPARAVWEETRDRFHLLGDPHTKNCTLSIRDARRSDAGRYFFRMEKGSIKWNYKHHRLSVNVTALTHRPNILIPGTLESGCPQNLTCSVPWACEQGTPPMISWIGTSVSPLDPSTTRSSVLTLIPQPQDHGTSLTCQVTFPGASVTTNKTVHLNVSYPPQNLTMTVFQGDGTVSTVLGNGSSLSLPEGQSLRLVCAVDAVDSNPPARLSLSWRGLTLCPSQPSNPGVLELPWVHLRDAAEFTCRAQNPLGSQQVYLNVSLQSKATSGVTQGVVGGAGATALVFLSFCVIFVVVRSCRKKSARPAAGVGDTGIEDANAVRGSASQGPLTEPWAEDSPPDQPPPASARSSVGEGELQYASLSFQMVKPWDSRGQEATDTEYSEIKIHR
Sequence of Chromo domain-containing protein 1 (Saccharomyces cerevisiae (strain ATCC 204508 / S288c) (Baker's yeast)) (P32657 whole entry, the tested form may be a part): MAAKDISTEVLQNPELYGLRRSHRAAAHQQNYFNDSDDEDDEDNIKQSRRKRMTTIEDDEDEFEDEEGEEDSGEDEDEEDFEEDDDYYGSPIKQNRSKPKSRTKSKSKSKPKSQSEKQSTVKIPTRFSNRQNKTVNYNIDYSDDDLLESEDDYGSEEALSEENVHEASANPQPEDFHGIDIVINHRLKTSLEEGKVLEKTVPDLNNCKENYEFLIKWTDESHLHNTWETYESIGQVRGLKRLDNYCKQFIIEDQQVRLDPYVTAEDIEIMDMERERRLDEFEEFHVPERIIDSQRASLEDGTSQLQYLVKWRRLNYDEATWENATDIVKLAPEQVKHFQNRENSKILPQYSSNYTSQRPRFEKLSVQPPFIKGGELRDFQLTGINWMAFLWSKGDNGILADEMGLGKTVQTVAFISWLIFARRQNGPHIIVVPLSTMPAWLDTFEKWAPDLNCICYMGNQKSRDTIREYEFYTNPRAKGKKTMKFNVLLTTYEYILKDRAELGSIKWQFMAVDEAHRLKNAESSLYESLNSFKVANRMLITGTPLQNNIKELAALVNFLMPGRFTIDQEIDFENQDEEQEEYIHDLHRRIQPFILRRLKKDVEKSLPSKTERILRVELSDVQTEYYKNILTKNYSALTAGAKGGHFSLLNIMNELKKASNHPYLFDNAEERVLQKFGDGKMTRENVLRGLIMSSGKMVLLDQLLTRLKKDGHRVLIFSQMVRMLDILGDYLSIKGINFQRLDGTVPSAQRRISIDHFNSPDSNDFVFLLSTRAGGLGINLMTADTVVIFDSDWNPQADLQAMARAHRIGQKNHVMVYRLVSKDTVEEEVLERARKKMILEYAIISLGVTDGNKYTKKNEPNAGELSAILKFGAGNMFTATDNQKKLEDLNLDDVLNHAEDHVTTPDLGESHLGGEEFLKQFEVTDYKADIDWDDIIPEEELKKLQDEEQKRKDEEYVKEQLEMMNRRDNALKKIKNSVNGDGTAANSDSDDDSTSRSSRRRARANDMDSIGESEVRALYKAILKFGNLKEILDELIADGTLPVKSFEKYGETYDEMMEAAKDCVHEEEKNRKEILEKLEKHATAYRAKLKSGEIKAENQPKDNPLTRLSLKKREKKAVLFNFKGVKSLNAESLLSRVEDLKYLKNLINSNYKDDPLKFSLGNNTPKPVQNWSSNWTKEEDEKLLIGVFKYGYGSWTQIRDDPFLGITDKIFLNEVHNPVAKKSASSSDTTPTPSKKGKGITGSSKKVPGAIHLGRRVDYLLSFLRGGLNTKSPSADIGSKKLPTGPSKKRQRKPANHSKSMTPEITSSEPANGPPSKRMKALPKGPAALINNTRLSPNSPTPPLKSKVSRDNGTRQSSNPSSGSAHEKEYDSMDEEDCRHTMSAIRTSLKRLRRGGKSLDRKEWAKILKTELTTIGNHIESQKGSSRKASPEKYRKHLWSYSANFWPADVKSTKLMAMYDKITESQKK
Sequence of Protein translocase subunit SecA (Escherichia coli (strain K12)) (P10408 whole entry): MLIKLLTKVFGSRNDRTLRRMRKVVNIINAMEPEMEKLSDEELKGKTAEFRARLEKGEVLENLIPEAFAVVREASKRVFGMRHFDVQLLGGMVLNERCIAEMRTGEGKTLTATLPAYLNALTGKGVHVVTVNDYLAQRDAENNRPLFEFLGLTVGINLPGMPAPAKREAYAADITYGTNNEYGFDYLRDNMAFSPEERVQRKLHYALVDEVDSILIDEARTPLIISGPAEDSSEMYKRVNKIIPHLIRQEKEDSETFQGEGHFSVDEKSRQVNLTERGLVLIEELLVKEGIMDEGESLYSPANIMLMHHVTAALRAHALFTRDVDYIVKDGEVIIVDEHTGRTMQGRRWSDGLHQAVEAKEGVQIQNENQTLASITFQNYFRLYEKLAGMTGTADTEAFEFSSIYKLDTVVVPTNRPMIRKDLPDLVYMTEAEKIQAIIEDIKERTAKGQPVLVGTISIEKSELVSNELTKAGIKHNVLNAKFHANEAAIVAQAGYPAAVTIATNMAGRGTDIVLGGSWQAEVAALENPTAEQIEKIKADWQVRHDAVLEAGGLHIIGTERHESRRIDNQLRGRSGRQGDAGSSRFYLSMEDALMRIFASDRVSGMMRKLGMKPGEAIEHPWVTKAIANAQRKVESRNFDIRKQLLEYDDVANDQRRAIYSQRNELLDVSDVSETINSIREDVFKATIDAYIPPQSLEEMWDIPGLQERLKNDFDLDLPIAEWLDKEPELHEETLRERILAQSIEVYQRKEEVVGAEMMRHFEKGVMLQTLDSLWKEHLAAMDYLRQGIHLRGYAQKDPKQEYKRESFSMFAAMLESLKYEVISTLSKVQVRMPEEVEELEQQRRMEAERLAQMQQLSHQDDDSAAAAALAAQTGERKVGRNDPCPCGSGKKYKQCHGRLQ

For the compound `COc1ccc(CN(C)CC2(O)CCN(C(=O)c3cccn3C)C2)cc1` (stereo not given), the Percent Effect in experiment [1] is -9.44%; in experiment [2], -1.35%; in experiment [3], 5.12%; in experiment [4], 2.88%; in [5] it was -1.78%; in [6], -7.19%. The Percent Effect is -1.87% in [7]; 11.8% in experiment [8]; -2.15% in experiment [9]; -3.9% in experiment [10]; -10.2% in [11].

For the compound `CN(C)S(=O)(=O)c1ccc(CN2CCCC2CO)o1` (stereo not given), the Percent Effect in experiment [1] was -4.59%; in experiment [2] it was 0%; in experiment [3], -2.33%; in experiment [4] it was 10.6%; in experiment [5], -0.84%; in experiment [6], -2.88%. Further, the Percent Effect in experiment [7] was -3.3%; in experiment [8] it was 11.2%; in [9], 4.43%; in experiment [10] it was 3.7%; in experiment [11] it was 1.24%.

In the case of `Cn1cccc1CN1CCC2(CCCN(C(=O)Cc3cccnc3)C2)C1` (stereo not given), the Percent Effect is -2.25% in experiment [1]; 0% in experiment [2]; -2.27% in experiment [3]; -5.33% in experiment [4]; -2.07% in [5]; -4.52% in experiment [6]. Also, the Percent Effect in [7] was 1.39%; in [8] it was 2.23%; in experiment [9], -2.12%; in [10] it was -6.41%; in experiment [11], -7.07%.

`O=C(CCc1cscn1)NS(=O)(=O)c1ccc2c(c1)CCC2`: the Percent Effect in [1] was -5.7%; in [2], 15.3%; in experiment [3], -13.9%; in experiment [4] it was 36.9%; in experiment [5], 7.29%; in experiment [6] it was 22.5%. The Percent Effect in experiment [7] was 3.33%; in [8], 5.07%; in [9] it was 3.16%; in [10], 15.4%; in experiment [11] it was -4.74%.

With `O=C(c1cnn2c1OCCC2)N1CCN(C/C=C/c2ccccc2)CC1`, the Percent Effect in experiment [1] is -2.24%; in experiment [2] it was 7.79%; in [3] it was 3.47%; in experiment [4], 6.1%; in experiment [5], -1.28%; in experiment [6] it was -5.81%. For the same compound, the Percent Effect in experiment [7] is 8.88%; in experiment [8], 10.8%; in [9], 5.29%; in experiment [10] it was 16.7%; in experiment [11] it was -8.13%.

On to `CCCC(NC(=O)c1ccc(OC)cc1F)c1nnn[nH]1` (stereo not given), for which the Percent Effect in experiment [1] was -2.26%; in [2], 5.33%; in [3], -8.28%; in [4], 11.5%; in experiment [5], 5.16%; in experiment [6], 17.2%. Also, the Percent Effect in [7] was 9.24%; in experiment [8], -13.2%; in experiment [9], 4.92%; in [10], 8.64%; in [11] it was -4.91%.

`CCOc1ccc(NC(=O)CN2CCN(c3nccn3C)CC2)cc1`: the Percent Effect in experiment [1] is 0.133%; in experiment [2] it was 10.4%; in experiment [3] it was 0.177%; in experiment [4], -1.93%; in [5], 7.79%; in experiment [6], -3.23%. For the same compound, the Percent Effect is 15.5% in [7]; -6.28% in experiment [8]; 9.52% in experiment [9]; 14.1% in experiment [10]; -9% in [11].

`O=c1cc(Cn2ccnc2)nc2n1CCCN(Cc1ccsc1)C2`: the Percent Effect in [1] was -4.06%; in [2] it was 4%; in experiment [3] it was 0.478%; in experiment [4], 7%; in experiment [5] it was -5.7%; in experiment [6] it was -6.51%. Besides, the Percent Effect in experiment [7] is 13.3%; in experiment [8], -7.79%; in [9], 7.41%; in [10] it was 5.13%; in experiment [11] it was -8.3%.

In the case of `CC(Cc1ccco1)NC(=O)Nc1ccc(N2CCOCC2)nc1` (stereo not given), the Percent Effect in experiment [1] is -3.25%; in [2], 15.8%; in experiment [3] it was -15.8%; in experiment [4] it was 11.3%; in [5], 1.5%; in [6], 0.383%. Also, the Percent Effect in experiment [7] is 11.2%; in experiment [8] it was -9.28%; in experiment [9], 3.43%; in experiment [10] it was 19.5%; in [11] it was -11.4%.

Take `O=C(NCc1csc(Br)c1)c1ccncc1`: the Percent Effect in [1] was -2.58%; in experiment [2], 19%; in [3] it was 5.52%; in experiment [4], 2.28%; in experiment [5], 0.103%; in experiment [6] it was 2.8%. For the same compound, the Percent Effect in [7] was 11.3%; in experiment [8], 21.8%; in [9] it was -1.04%; in [10], 15.2%; in experiment [11], -29.5%.

The values are drawn from ChEMBL document CHEMBL3988442, “University of Dundee, Small-Polar-MMV Screening Library” (2021).
